The list is not random: actives were taken first. Their share in the collection is about 10%.
MCF10A rerep: inducers of DNA re-replication in MCF 10A breast cells; MCF 10A DNA re-replication, Hoechst nuclear intensity, 48 h; Potency, µM (highest dose often 46.1 µM), most hits filed as activators; 350,000 compounds, 2.9% hits; note: nearly all actives have a fitted effect of over 50% in size
RORg inh: blocks mouse ROR gamma transcriptional activity. Drosophila S2 Gal4-RORgamma UAS-luciferase reporter, 20 h. Potency, µM (top dose mostly 53.6 µM), actives largely listed as inhibitors. 310,000 compounds, 5.4% hits; note: nearly all actives have a fitted effect of over 60% in size
Target sequence (P51450 whole entry, looked up, the tested form may be a part): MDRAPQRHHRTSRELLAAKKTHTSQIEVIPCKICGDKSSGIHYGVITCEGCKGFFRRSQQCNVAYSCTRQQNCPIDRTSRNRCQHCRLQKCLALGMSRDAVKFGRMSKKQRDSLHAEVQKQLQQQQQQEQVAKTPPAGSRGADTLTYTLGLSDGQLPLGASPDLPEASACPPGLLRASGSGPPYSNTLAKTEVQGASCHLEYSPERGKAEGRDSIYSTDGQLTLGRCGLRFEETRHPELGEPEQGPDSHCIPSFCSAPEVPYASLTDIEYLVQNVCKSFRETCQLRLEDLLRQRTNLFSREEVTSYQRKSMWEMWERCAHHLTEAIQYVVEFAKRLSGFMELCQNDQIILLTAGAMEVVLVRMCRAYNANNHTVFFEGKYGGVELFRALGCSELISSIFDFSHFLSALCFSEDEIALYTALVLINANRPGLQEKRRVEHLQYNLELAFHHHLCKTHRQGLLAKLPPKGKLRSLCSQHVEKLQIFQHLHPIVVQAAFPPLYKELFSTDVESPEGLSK
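Using a luciferase readout, inhibitors were identified by reduced reporter activity in Drosophila cells coexpressing a copper-inducible Gal4–ROR gamma fusion and UAS-driven Photinus luciferase, incubated 20 hr after 700 uM copper sulfate.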
SW480 rereplic: inducers of DNA re-replication in SW480 colon cancer cells; SW480 DNA re-replication, Hoechst DNA content imaging, 48 h; Potency, µM (titrated, usually from 46.1 µM), hits mostly activators; 340,000 compounds, 1.8% hits; note: nearly all actives have a fitted effect of over 55% in size
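SW480 cells exposed to compounds for 48 hr at 37 C, 5% CO2, then Hoechst-stained 40 min. Nuclear DNA content imaged by fluorescence scanning (405 nm excitation, 500-530 nm emission); re-replication scored as increased high-intensity nuclei.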
Gal4-VP16 FLuc: counter-screen for ROR gamma inhibitors: Gal4-VP16 reporter. Drosophila S2 Gal4-VP16 UAS-luciferase, luminescence, 20 h. Potency, µM (top dose mostly 53.6 µM), hits mostly inhibitors. 310,000 compounds, 3.5% hits. AID 2546;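 note: Gal4-VP16 expression switched on by copper sulfate through the metallothionein promoter; nearly all actives have a fitted effect of over 50% in size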
KB-V1 MDR tox: KB-V1 MDR subline cytotoxicity; KB-V1 MDR cells viability, CellTiter-Glo, 72 h; 400,000 compounds, 3.4% hits; Potency, µM (top dose mostly 46.1 µM), most hits filed as cytotoxic; note: nearly all actives have a fitted effect of over 60% in size
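Compound-treated KB-V1 multidrug-resistant cells, 72 h, 37 degrees C; viability by CellTiter-Glo. Fitted qHTS curves give the values.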
KB-3-1 tox: kills parental KB-3-1 adenocarcinoma cells; KB-3-1 viability, CellTiter-Glo ATP luminescence, 72 h; Potency, µM (top dose mostly 46.1 µM), hits mostly cytotoxic; 400,000 compounds, 1.4% hits; AID 1347075; note: nearly all actives have a fitted effect of over 60% in size
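Using CellTiter-Glo luminescence, growth of non-resistant KB-3-1 adenocarcinoma cells is assessed 72 h after pin-tool compound addition at 37 °C. Normalized responses across the concentration series yield fitted curves.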
Large screens that a line does not name were inactive; ! = not confirmed by another sample. Calls come from the whole dose curve; as a rule, active = well fitted curve in the direction sought with a large enough effect; inconclusive = small, poorly fitted or top-dose-only effect, or another doubt; inactive = no such curve, though single readings can be large; an effect the other way counts as inactive or inconclusive.

CCC(C)Cn1cnc2c(SCc3ccccc3F)nc(N)nc21 (stereo unspecified)	MCF10A rerep 18µM, SW480 rereplic inconclusive (no result: RORg inh, Gal4-VP16 FLuc)
COc1ccc(C(=O)Nc2cc(C(=O)c3ccccc3)c(C)oc2=O)cc1	MCF10A rerep inconclusive, SW480 rereplic inconclusive, Gal4-VP16 FLuc 10µM
O=C(/C=C\Nc1ccccc1Br)c1ccc2c(c1)OCO2	RORg inh 5µM, Gal4-VP16 FLuc inconclusive, KB-V1 MDR tox inconclusive
COc1cccc(C(=O)NC(=S)Nc2ccc3c4c(cccc24)CC3)c1	RORg inh 3.5µM, Gal4-VP16 FLuc 11µM, KB-3-1 tox inconclusive
Cc1cccc(C)c1NC(=O)CN(C)CC(=O)Nc1sc2c(c1C(N)=O)CCC2	none (no result: RORg inh, Gal4-VP16 FLuc)
O=C(Nc1cccc(Cl)c1)Nc1nccs1	none
Cc1nc(Nc2ccc(Cl)cc2)c2nnn(Cc3ccccc3)c2n1	MCF10A rerep 23.1µM, KB-V1 MDR tox inconclusive
COc1ccc(-c2csc(N(CCc3ccccc3)C(=O)COc3ccccc3)n2)cc1	KB-V1 MDR tox 16µM
CCn1nc(C)c(CNC(=O)c2ccc(OC3CCN(Cc4ccccn4)CC3)cc2)c1C	Gal4-VP16 FLuc 7.08µM (no result: KB-V1 MDR tox, KB-3-1 tox)
CCCn1c(=O)c(C(=O)Nc2ccccc2C)c(O)c2ccccc21	MCF10A rerep inconclusive, RORg inh inconclusive, KB-V1 MDR tox 21µM
N#CCCN(Cc1cccnc1)C(=S)NC(=O)c1ccc(S(=O)(=O)N2CCCC2)cc1	RORg inh 2.5µM, Gal4-VP16 FLuc inconclusive
COc1ccc(NS(=O)(=O)c2cc([N+](=O)[O-])ccc2N/N=C/c2c(C)[nH]c3ccccc23)cc1	MCF10A rerep 9.2µM (no result: RORg inh, Gal4-VP16 FLuc)
CCC(C)c1ccc(S(=O)(=O)N2CCN(C(=O)c3ccc(Cl)c(S(=O)(=O)N4CCOCC4)c3)CC2)cc1 (stereo unspecified)	KB-3-1 tox inconclusive (no result: RORg inh, Gal4-VP16 FLuc)
Cc1ccc(-c2csc(NC(=O)c3ccc([N+](=O)[O-])o3)n2)cc1	MCF10A rerep 4.1µM, SW480 rereplic 6.5µM, Gal4-VP16 FLuc inconclusive, KB-3-1 tox inconclusive
C#CCNC(=O)C1=C[C@@H](c2cn(C(C)=O)c3ccccc23)C[C@@H](OCc2ccc(CO)cc2)O1	SW480 rereplic inconclusive, KB-V1 MDR tox inconclusive
O=C1NC(=O)/C(=C/c2cccc3ccccc23)S1	RORg inh inconclusive
O=C(Nc1ccc2nc(SCCOc3ccccc3)sc2c1)c1cccs1	none (no result: MCF10A rerep, RORg inh, SW480 rereplic, Gal4-VP16 FLuc)
COc1ccc(C2CC(=O)c3cc(-c4nc(-c5cccc([N+](=O)[O-])c5)cs4)c(=O)n(-c4cccc(C)c4)c3C2)cc1 (stereo unspecified)	none (no result: MCF10A rerep, RORg inh, SW480 rereplic, Gal4-VP16 FLuc)
Cn1cnc(S(=O)(=O)N2CCCCC2c2cc(C(=O)Nc3ccc(F)c(Cl)c3)no2)c1 (stereo unspecified)	none (no result: MCF10A rerep, RORg inh, SW480 rereplic, Gal4-VP16 FLuc)
C1OCOCO1	none (no result: KB-V1 MDR tox, KB-3-1 tox)
Cc1ccsc1/C=N/NC(=O)c1cc(-c2ccncc2)nc2ccccc12	MCF10A rerep 0.73µM, RORg inh 1.8µM, SW480 rereplic 1.5µM, Gal4-VP16 FLuc 8.9µM, KB-V1 MDR tox inconclusive, KB-3-1 tox 1.2µM
O=C(C1CCN(S(=O)(=O)c2cccnc2)CC1)N1CCN(c2ccc(Cl)cc2)CC1	RORg inh inconclusive, Gal4-VP16 FLuc inconclusive, KB-V1 MDR tox 6.5µM, KB-3-1 tox 13µM
COc1cc2c(cc1OC)CN(C(=O)c1cccs1)CC2	none
CC(=O)N(O)CCCCCNC(=O)CCC(=O)N(O)CCCCCNC(=O)CCC(=O)N(O)CCCCCN	MCF10A rerep inconclusive, SW480 rereplic 2.5µM!, KB-V1 MDR tox inconclusive, KB-3-1 tox 21µM!
CC(C)N(C)NC(=S)Nc1ccccc1	Gal4-VP16 FLuc inconclusive
CN1C(=O)/C(=C/c2ccccc2OCc2ccc(C(=O)O)cc2)NC1=S	none
CCN(CC)C(=O)c1sc2c(c1C)c(=O)n(CCc1ccccc1)c(=O)n2Cc1ccc(F)cc1Cl	KB-V1 MDR tox inconclusive (no result: MCF10A rerep, RORg inh, SW480 rereplic, Gal4-VP16 FLuc)
COC(=O)N1C(=O)[C@@](c2ccccc2)(C2CCCCC2)N1C(=O)OC	MCF10A rerep 15µM, RORg inh 7.9µM
COc1ccc(OC)c(/C=C/C(=O)N2CCN(S(=O)(=O)c3cc(C)ccc3C)CC2)c1	MCF10A rerep inconclusive (no result: RORg inh, Gal4-VP16 FLuc)
Cc1ccc(NC(=O)Cn2c(=O)n(CC3CCC(C(=O)NC(C)C)CC3)c(=O)c3sccc32)cc1 (stereo unspecified)	none (no result: MCF10A rerep, RORg inh, SW480 rereplic, Gal4-VP16 FLuc)
Cc1ccc(C(=O)C(c2ccccc2)N2Cc3ccccc3C2=N)cc1 (stereo unspecified)	MCF10A rerep 21µM, RORg inh 4µM, SW480 rereplic inconclusive, Gal4-VP16 FLuc 10µM, KB-V1 MDR tox inconclusive, KB-3-1 tox inconclusive

From PubChem BioAssay
